A selection: hits, their analogues and other compounds. The true share with any hit is near 21%.
NS1 function inh: qHTS Assay for Inhibitors of Influenza NS1 Protein Function; Potency, µM (series often up to 46.1 µM), for inactives: at the top dose activity, positive = more growth; 0.4% of 270,000 active; AID 2326, 2010; calls by dose curve; further: potency means the concentration at half of the fitted maximal effect; actives are rising curves; nearly all actives have a fitted effect of over 50% in size
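Compounds were scored for reversing the slow growth caused by influenza A NS1 in S. cerevisiae, measured by optical density at 600 nm. Assay medium contained 2% galactose at pH 6.0; NS1-free yeast of the same strain were the positive control.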
SARS PLpro yeast: qHTS of Yeast-based Assay for SARS-CoV PLP; S. cerevisiae expressing SARS-CoV PLpro, growth rescue; Potency, µM (highest dose often 32.9 µM), for inactives: top-dose activity, positive = growth rescue, most hits filed as activators; 0.19% of 330,000 active; calls by dose curve; further: potency means the concentration at half of the fitted maximal effect; 0% is about no effect; nearly all actives have a fitted effect of over 55% in size
Pf growth 48h: Primary qHTS for delayed death inhibitors of the malarial parasite plastid, 48 hour incubation; P. falciparum luciferase growth in erythrocytes, 48 h; 5.9% of 310,000 active; Potency, µM (titrated, usually from 28.7 µM), for the others: at the top dose activity change, negative = inhibition, actives largely listed as inhibitors; further: potency means the concentration at half of the fitted maximal effect; on the % scale 0 is the no-effect control and ±100 the full control effect
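A one-generation exposure of luciferase-tagged malaria parasites in RPMI 1640/Albumax erythrocyte culture, 37 C and 5% CO2. Inhibition is inferred from decreased luminescence after adding detection reagent.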
Shiga toxin inh: A qHTS for Small Molecule Inhibitors of Shiga Toxin | Vero cells, Shiga toxin protein synthesis inhibition reporter | inhibition, % at 38.7 µM | 9.2% of 290,000 active; in the data active means inhibition mostly above about 28%, no sharp cut-off; inactive means mostly below about 43%; further: 0% is about no effect
Pf growth 96h: Primary qHTS for delayed death inhibitors of the malarial parasite plastid, 96 hour incubation. P. falciparum luciferase reporter growth, 96 h. Potency, µM (top dose mostly 28.7 µM), for the others: top-dose activity change, negative = inhibition, actives largely listed as inhibitors. 6.9% of 320,000 active; further: potency means the concentration at half of the fitted maximal effect; on the % scale 0 is the no-effect control and ±100 the full control effect
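P. falciparum expressing integrated firefly luciferase grown in erythrocytes (2% hematocrit, 0.05% parasitemia final) with compounds for 96 hours at 37 C, 5% CO2. Growth inhibition read as loss of luminescence after adding luciferase detection reagent.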
CHX counter: Cycloheximide Counterscreen for Small Molecule Inhibitors of Shiga Toxin; max response, %; 12% of 300,000 active; AID 2314, 2010; cell reporter, cycloheximide protein synthesis inhibition counterscreen; in the data active means max response mostly above about 13%, no sharp cut-off; inactive means mostly below about 14%; further: read at 38.3 µM for the half of the compounds with a filed dose; 0% is about no effect
An asterisk follows results filed as active; ? = inconclusive; . = no result given; [ ] = remark or other dose. Unless noted, the call rests on the fitted dose curve; in most records, active means well fitted inhibition curve with a large enough effect; inconclusive means small, poorly fitted or top-dose-only effect, or another doubt; inactive means no such curve, though single readings can be large or run the other way.

SMILES	NS1 function inh	SARS PLpro yeast	Pf growth 48h	Shiga toxin inh	Pf growth 96h	CHX counter
CCN(CC)c1cc(Oc2ccccc2)ncn1	-3%	-5%	27%	73*	.	19*
C(#CCN1CCC(Cc2ccccc2)CC1)COCCOCc1ccccc1	-2%	-18%	-8%	-10	-1%	-3
CC(=O)Nc1ccc(Nc2nc3ccccc3n3cnnc23)cc1	2%	1%	18%	-2	-3%	5
COc1ccc(N2CCN(C(=O)[C@H](Cc3c[nH]c4ccccc34)NC(C)=O)CC2)cc1	2%	1%	-1%	20	43%[5.75 µM]	4
O=C(NC(=S)Nc1c(Cl)ccc2nsnc12)c1ccco1	16%	4%	-1%	-5	34%	-2
Cn1ccc(/C=N/N=C2/NC(=O)CS2)n1	-2%	3%	-11%	-8	?	-1
O=C(NCC(=O)N1CCN(c2ccccc2)CC1)c1cccs1	-5%	7%	62%	21	7%	22*
NCCCCCCNc1nc2c(N)ncnc2n1[C@@H]1O[C@@H]2COP(=O)(O)O[C@H]2[C@H]1O	.	.	.	-7	.	10
COc1ccc2nc(NC(=O)c3cccnc3SC)sc2c1	0%	-47%	143%	35*	226%	61*
CC(C)NC(=O)NC(=O)CSc1nncs1	.	1%	-26%	-5	29%	2
CN(CC(=O)Nc1nc2ccccc2s1)S(=O)(=O)c1ccccc1	-8%	0%	37%	61*	?	29*
Cc1ccc(S(=O)(=O)NNC(=O)c2ccncc2)cc1[N+](=O)[O-]	8%	-3%	-5%	-4	1.9µM*	-1
CC(C(=O)N1CCc2ccccc21)N1CCc2ccccc2C1 (configuration not stated)	0%	-5%	?	11	9.3µM*	0
Cc1ccc(-n2nc3c(N4CCC(C(=O)N5CCCCCC5)CC4)nnc(C)c3c2C)cc1	5%	-2%	?	18	12µM*	-4
COc1cccc(OCCNC(=O)c2cc([N+](=O)[O-])cc([N+](=O)[O-])c2)c1	.	3%	?	-11	9%	6
COc1ccc(C(=O)COc2ccc(C)cc2NC(C)=O)cc1	-5%	0%	108%	96*	138%	49*
Nc1c(C(=O)NC2CCCCC2)c2nc3ccccc3nc2n1/N=C/c1ccco1	-2%	-5%	15%	-11	9.3µM*	-4
NNC(=O)CSc1c(-c2ccccc2)c2cc(Cl)ccc2[nH]c1=O	17%	0%	?	5	13µM*	2
COc1ccc2[nH]c(=O)c(CN(CC3CCCO3)S(=O)(=O)c3ccccc3)cc2c1 (configuration not stated)	-15%	-1%	1%	5	1.7µM*	-3
O=C(Nc1ccc(Cl)c(Cl)c1)c1ccccc1	.	1%	110%	.	102%	.
CSc1ccc(CNc2ccccc2)cc1	-6%	1%	53%	61*	3%	29*
O=C(O)c1ccccc1CSc1nc2ccccc2o1	-73%	-11%	70%	67*	213%	35*
Clc1ccc(/C=C\c2nccc3c2[nH]c2ccccc23)cc1	.	-5%	4.7µM*	26	20%	15
CCc1cccc(C)c1NC(=O)CN(C)C1=NS(=O)(=O)c2ccccc21	.	0%	12%	.	27%	.
O=C(CCS(=O)(=O)c1ccccc1)OCc1ccc([N+](=O)[O-])cc1	0%	-7%	18%	-23	33%	3
SMILES	NS1 function inh	SARS PLpro yeast	Pf growth 48h	Shiga toxin inh	Pf growth 96h	CHX counter
Cn1c(N)c(C(=O)COC(=O)/C=C/c2cccc(F)c2)c(=O)n(C)c1=O	.	-1%	12µM*	.	-83%	.
S=c1[nH]nc(-c2ccc(Cl)cc2)n1Cc1ccccc1	12%	?	7%	-14	0%	0
C/C(CC(=O)Nc1ccc(N(C)C)cc1)=N\NC(=O)C(=O)NCc1ccccc1	.	-2%	25%	-15	4.7µM*	0
CCn1c(O)c(/C=C/C=C/C=Nc2ccccc2)sc1=S	7%	0%	0%	11	45%	-1
COCc1cc(C)nc(NC2CCCCC2)c1C#N	5%	-5%	3.7µM*	-4	-27%	5
COc1ccc(C2c3c(-c4ccccc4O)n[nH]c3C(=O)N2Cc2ccco2)cc1OC (configuration not stated)	-6%	0%	-43%	12	-20%	0
Cc1cccc(C(=O)N2CCC(=O)N(C(COCc3cccc(C(F)(F)F)c3)Cc3ccccc3)CC2)c1 (configuration not stated)	-1%	-6%	?	-3	9.3µM*	-2
Cc1ccc(C(=O)CSc2ccccn2)cc1	-11%	8%	183%	113*	.	46*
C[C@H](NC(N)=O)C(=O)OCC(=O)NCc1cccs1	.	2%	7%	-1	?	10
N#CCC(=O)Nc1ccc(C(=O)OCC(=O)c2ccc3c(c2)OCCO3)cc1	.	-3%	89%	68*	50%	48*
CCn1ncc(NC(=S)NCCc2ccc(OC)c(OC)c2)c1C(N)=O	6%	-1%	8%	-7	2%	-3
COc1ccc(Cl)cc1S(=O)(=O)NC(C)C(=O)NCCCn1ccnc1 (configuration not stated)	.	-5%	3%	.	13µM*	.
Cc1cc(C)n(C2CC(=O)N(c3ccc(Cl)c(Cl)c3)C2=O)n1 (configuration not stated)	0%	-2%	11%	3	0%	9
CN(C)/C=C/C(=O)c1ccccc1OCc1cnc(Cl)s1	6%	-1%	-7%	15	11%	9
O=C(COC(=O)COc1ccc(Cl)cc1)Nc1ccc2c(c1)OCCO2	.	-1%	-10%	.	29%	.
O=C(COC(=O)C1CCN(c2ccc(C(F)(F)F)cn2)CC1)Nc1cccc(F)c1	.	0%	5%	.	102%	.
